Consider 21 compounds from the supplement of paper PMC11732987, “Enantioselective OTUD7B fragment discovery through chemoproteomics screening and high-throughput optimisation” (Communications Chemistry, 2025).

A number with no mark means an inactive call.

Chain of ATXN3 (P54252 whole entry, the tested form may be a part): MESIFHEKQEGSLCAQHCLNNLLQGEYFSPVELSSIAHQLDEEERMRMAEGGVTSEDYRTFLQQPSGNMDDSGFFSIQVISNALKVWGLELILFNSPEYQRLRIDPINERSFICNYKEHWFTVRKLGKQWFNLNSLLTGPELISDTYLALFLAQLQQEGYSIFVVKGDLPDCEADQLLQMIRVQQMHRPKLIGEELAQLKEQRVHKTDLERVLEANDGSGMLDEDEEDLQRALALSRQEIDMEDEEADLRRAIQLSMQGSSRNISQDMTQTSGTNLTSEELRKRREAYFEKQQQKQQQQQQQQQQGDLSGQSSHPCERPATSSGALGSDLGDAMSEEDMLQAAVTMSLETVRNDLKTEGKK

The experiment addresses ATXN3 (UniProt P54252). As to the kind of experiment: log2 ratio of Biotin-Ahx-Ub-VS probe labelling (fragment/DMSO); higher = less target engagement (more negative = stronger competition), active = hit call of the paper (q ≤ 0.05, log2 ratio ≤ -1). Conditions: compound concentration: 200 uM; treatment time: 3 h. In outline: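 In triplicate, 495 µg of HEK293T lysate per sample was incubated with fragment at 200 µM or vehicle for 3 h. Biotin-Ahx-Ub-VS was then added to 0.5 µM final for 1 h, and labelled DUBs were captured with NeutrAvidin, digested with LysC and trypsin, and measured by diaPASEF LC-MS/MS. Data are average log2 fragment/vehicle ratios by unpaired t-test from global-median-normalised Spectronaut label-free quantities, restricted to proteins with ≥2 unique peptides.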
For `Cc1cccc(N(CCC#N)C(=O)CCl)c1C`, the “log2 ratio of Biotin-Ahx-Ub-VS probe labelling” value (“log2 ratio” below) is 0.0325.
For `O=C(CCl)NCC(=O)N1CCCC1`, the “log2 ratio” value was -0.179.
For `Cl.O=C(CCl)NC1(c2ncccn2)CCC1`, the “log2 ratio” value was 0.0333.
For `Cc1ccccc1OCC(=O)N1CCN(C(=O)CCl)CC1`, the “log2 ratio” value is -0.894.
The value for `O=C(CCl)N1CCOC2(CCC2)CC1` was -0.29.
Then `O=C(CCl)N1CCOC(CCc2ccccc2)C1` (stereo unspecified), with -0.798; and `CCC(NC(=O)CCl)c1ccc(Cl)cc1` (stereo unspecified), with -0.139.
With `COc1cc(Cl)c(C)cc1NC(=O)CCl`, the “log2 ratio” value was -0.37.
For `O=C(CCl)NCc1cccc(F)c1`, the “log2 ratio” value was -0.297.
As to `O=C(CCl)NCc1cccc(N2CCCC2=O)c1`, the “log2 ratio” value is -0.37.
Regarding `Cl.O=C(CCl)NCc1cc2c(nc1O)CCCC2`, the “log2 ratio” value is -0.358.
The value for `COc1ccc(CN(C)C(=O)CCl)cc1` was -0.667.
Turning to `CC1CCc2onc(CNC(=O)CCl)c2C1` (stereo unspecified), the “log2 ratio” value is 0.065.
On to `N#Cc1ccccc1N1CCN(C(=O)CCl)CC1`, for which the “log2 ratio” value was -1.16 (active).
For the compound `Cl.O=C(CCl)N1CCc2ncncc2C1`, the “log2 ratio” value is -0.297.
Then `Cc1cc(Cl)ccc1NC(=O)CCl`, with -0.0857; and `Cc1ccc(CC(NC(=O)CCl)c2ccccn2)cc1.Cl` (stereo unspecified), with 0.249.
On to `O=C(CCl)N1CCC(C(=O)N2CCCC2)CC1`, for which the “log2 ratio” value is -0.319.
The value for `CCc1c[nH]c(CNC(=O)CCl)n1.Cl` was -0.421; that for `O=C(CCl)NC(Cn1ccccc1=O)c1ccccc1` (stereo unspecified) was -0.00539.
The value for `Cc1nnc(C(NC(=O)CCl)c2ccccc2)n1C` (stereo unspecified) was 0.355.
